The results in this text go back to PubChem BioAssay (NCI).

Molecules are shown by their SMILES. This is part of a sample that, as a whole, favours compounds with a hit. Of some 79,000 tested, about 15% had one in any assay. Unmarked numbers belong to inactive results. Calls of active or inactive are those of the source. Cut-off read from the data, not from the text of the source: active = growth inhibition above about 70%; inactive = the rest.

A short description of the first experiment: NCI Yeast Anticancer Drug Screen. Data for the sgs1 mgt1 strain (AID 161).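 Note: 0% = growth of cultures given vehicle only.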 Particulars: S. cerevisiae sgs1 mgt1 strain, at 50.0 µM, active compounds read high. In outline:
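Growth of a repair-deficient yeast mutant was monitored after compound treatment and expressed as inhibition relative to vehicle-treated cultures.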
As to `CN(C)CCSc1nc2ccccc2o1`, the growth inhibition is 27.7%.

With `COC(=O)[C@H](Cc1c[nH]c2ccccc12)NP(=O)(OCCC#N)OCC1OC(n2cc(C)c(=O)[nH]c2=O)CC1N=[N+]=[N-]` (stereo not given in full), the growth inhibition is -23.4%.

Consider `CCOC1C=CCCO1` (stereo not given), for which the growth inhibition was 8.65%.

Regarding `CC(C)(C)[Si](C)(C)OCC1OC(n2cc(I)c(=O)[nH]c2=O)C(O[Si](C)(C)C(C)(C)C)C1O[Si](C)(C)C(C)(C)C` (stereo not given), the growth inhibition was -18.2%.

Regarding `CCCCCCCCCCCC(=O)N(CCOC(=O)c1ccccc1)CCc1ccccc1`, the growth inhibition is 16.6%.

Regarding `Cc1cc(C)nc(NS(=O)(=O)c2ccc(NC(=O)c3ccncc3)cc2)n1`, the growth inhibition was 3.05%.

As for `O=C(OCc1ccccc1)N(CCCCN(CCCNC(=O)C(F)(F)F)C(=O)OCc1ccccc1)CCCNC(=O)C(F)(F)F`, the growth inhibition is 21.4%.

In the case of `COc1ccc(CC[n+]2cccc(/C(=N/O)c3ccccc3)c2)cc1OC`, the growth inhibition is 25.2%.

As to `CC(=O)Oc1cccc2cc3cc(C)cc(OC(C)=O)c3c(OC(C)=O)c12`, the growth inhibition is 2.95%.

`O=C(/C=C/c1ccccc1)c1cccc([N+](=O)[O-])c1`: the growth inhibition was 21.4%.

For the compound `CC(=O)Oc1cc2c(cc1Cc1ccc3c(c1)OCO3)OCO2`, the growth inhibition was -7%.

Turning to `CC(C)(C)OC(=O)C(N)Cc1ccccc1` (stereo not given), the growth inhibition is 20.9%.

On to `CCCCOC(=O)NC(=O)c1cc2cc(I)cc(I)c2oc1=O`, for which the growth inhibition is -7.75%.

With `COC(=O)C[C@H](C)[C@H](C)CC(=O)O`, the growth inhibition was -1.6%.

For `CCOc1ccc(C2Oc3c(cccc3OC)C=C2[N+](=O)[O-])cc1OCC` (stereo not given), the growth inhibition is 32.5%.

Turning to `C/C=C(/C)c1cccc(OCc2ccccc2)c1OCc1ccccc1`, the growth inhibition was -5.65%.

With `COc1ccc2nc(Cl)sc2c1`, the growth inhibition was 41.4%.

Regarding `O=C(N(Cc1ccccc1)c1ccccc1)C(Cl)(Cl)Cl`, the growth inhibition is 78% (active).

`COc1ccc(-c2cc(-c3ccc(Cl)cc3)on2)cc1`: the growth inhibition was -4.55%.

With `c1ccc(CCN=C2c3ccccc3-n3cccc32)nc1`, the growth inhibition was -6.75%.

Consider `CCCCC(C(O)c1ccc(C(C)C)cc1)N(CC)CC` (stereo not given), for which the growth inhibition was 53.9%.

`COc1cc(C)nc2ccc(C(=O)c3ccccc3)cc12`: the growth inhibition was 31.6%.

Turning to `O=C1SCC(O)=C1/C=N/Nc1nc2ccccc2o1`, the growth inhibition was 27.1%.

`COc1ccc(-c2nc(N)nc3c2CN(CCC(=O)O)C3=O)cc1`: the growth inhibition was 12%.

Take `C/C(=N\NC(=S)Nc1ccc([N+](=O)[O-])cc1S(=O)(=O)O)c1ccccn1`: the growth inhibition is -5.85%.

Consider `CCN(CC)C(=O)C1CCCCN1` (stereo not given), for which the growth inhibition is 3.1%.

With `O=c1[nH]c2c([N+](=O)[O-])cc(Cl)cc2nc1/C=C(\O)c1cccnc1`, the growth inhibition was 33.8%.

As for `CC(=O)C(Cc1cccc([N+](=O)[O-])c1)Cc1cccc([N+](=O)[O-])c1`, the growth inhibition was -6.6%.

Turning to `O=C1CSC(c2c(F)cccc2Cl)N1c1nncs1` (stereo not given), the growth inhibition is 31.4%.

Turning to `COCCOCOC(C)(C)[C@H](CCO)O[Si](c1ccccc1)(c1ccccc1)C(C)(C)C`, the growth inhibition is 37.6%.

Turning to `C1=Cc2ccccc2Nc2ccccc21`, the growth inhibition was -10.8%.

In the case of `COC(=O)c1ccc(SCCC2(COS(C)(=O)=O)OCCO2)cc1`, the growth inhibition is 1.35%.

In the case of `COc1ccc(C(=O)/C=C/c2ccc(OC)c(OC)c2OC)c(O)c1`, the growth inhibition was -8.55%.

Take `CCC(C)(C)c1ccc(O)c(CNCCO)c1`: the growth inhibition was 2.9%.

As to `OC1CNC(=S)NC1`, the growth inhibition is -12.6%.

In the case of `c1ccc2c3[n+](ccc2c1)CCC[n+]1ccc2ccccc2c1-3`, the growth inhibition was 85% (active).

As to `C=C(C)COB(OCC(=C)C)OCC(=C)C`, the growth inhibition is -2.25%.

With `O=C(O)C(Cc1ccc(O)cc1)N=Cc1nc(-c2ccccc2)oc1O` (stereo not given), the growth inhibition was 0.25%.

Turning to `COc1cc2c(NCCCCCCO[N+](=O)[O-])ncnc2c(OC)c1OC`, the growth inhibition was 40.8%.

In the case of `Nc1nc2ncc(CCCNc3ccc(C(=O)NC(CCC(=O)O)C(=O)O)cc3)nc2c(=O)[nH]1` (stereo not given), the growth inhibition is 8.3%.

A further experiment can be described thus: NCI Yeast Anticancer Drug Screen. Data for the cln2 rad14 strain (AID 165).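 Note: 0% = growth equal to vehicle treated cultures.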 Particulars: S. cerevisiae cln2 rad14 strain, at 50.0 µM, active compounds read high. In outline: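 Yeast strain cln2 rad14, bearing defects in cell cycle control and DNA repair, serves as the test system; values reflect growth inhibition compared with vehicle.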
Take `CN(C)CCSc1nc2ccccc2o1`: the growth inhibition was 21.1%.

Consider `COC(=O)[C@H](Cc1c[nH]c2ccccc12)NP(=O)(OCCC#N)OCC1OC(n2cc(C)c(=O)[nH]c2=O)CC1N=[N+]=[N-]` (stereo not given in full), for which the growth inhibition is -13.3%.

Take `CCOC1C=CCCO1` (stereo not given): the growth inhibition was -6.55%.

Consider `CC(C)(C)[Si](C)(C)OCC1OC(n2cc(I)c(=O)[nH]c2=O)C(O[Si](C)(C)C(C)(C)C)C1O[Si](C)(C)C(C)(C)C` (stereo not given), for which the growth inhibition was 14.8%.

With `CCCCCCCCCCCC(=O)N(CCOC(=O)c1ccccc1)CCc1ccccc1`, the growth inhibition was 19.2%.

Take `Cc1cc(C)nc(NS(=O)(=O)c2ccc(NC(=O)c3ccncc3)cc2)n1`: the growth inhibition is 9.55%.

As to `O=C(OCc1ccccc1)N(CCCCN(CCCNC(=O)C(F)(F)F)C(=O)OCc1ccccc1)CCCNC(=O)C(F)(F)F`, the growth inhibition is 20.4%.

`COc1ccc(CC[n+]2cccc(/C(=N/O)c3ccccc3)c2)cc1OC`: the growth inhibition is 2.7%.

For the compound `CC(=O)Oc1cccc2cc3cc(C)cc(OC(C)=O)c3c(OC(C)=O)c12`, the growth inhibition was -2.95%.

For `O=C(/C=C/c1ccccc1)c1cccc([N+](=O)[O-])c1`, the growth inhibition is 54.9%.

Take `CC(=O)Oc1cc2c(cc1Cc1ccc3c(c1)OCO3)OCO2`: the growth inhibition was -6.2%.

For `CC(C)(C)OC(=O)C(N)Cc1ccccc1` (stereo not given), the growth inhibition was 0.35%.

As to `CCCCOC(=O)NC(=O)c1cc2cc(I)cc(I)c2oc1=O`, the growth inhibition is -50.2%.

On to `COC(=O)C[C@H](C)[C@H](C)CC(=O)O`, for which the growth inhibition is -7.3%.

For the compound `CCOc1ccc(C2Oc3c(cccc3OC)C=C2[N+](=O)[O-])cc1OCC` (stereo not given), the growth inhibition was 11.4%.

Regarding `C/C=C(/C)c1cccc(OCc2ccccc2)c1OCc1ccccc1`, the growth inhibition was -21.6%.

Take `COc1ccc2nc(Cl)sc2c1`: the growth inhibition was 21.4%.

`O=C(N(Cc1ccccc1)c1ccccc1)C(Cl)(Cl)Cl`: the growth inhibition is 30.1%.

Turning to `COc1ccc(-c2cc(-c3ccc(Cl)cc3)on2)cc1`, the growth inhibition was -35.8%.

On to `c1ccc(CCN=C2c3ccccc3-n3cccc32)nc1`, for which the growth inhibition was -28.1%.

Turning to `CCCCC(C(O)c1ccc(C(C)C)cc1)N(CC)CC` (stereo not given), the growth inhibition was 9%.

As to `COc1cc(C)nc2ccc(C(=O)c3ccccc3)cc12`, the growth inhibition was 17.5%.

`O=C1SCC(O)=C1/C=N/Nc1nc2ccccc2o1`: the growth inhibition is 31.7%.

As to `COc1ccc(-c2nc(N)nc3c2CN(CCC(=O)O)C3=O)cc1`, the growth inhibition is -8.6%.

For `C/C(=N\NC(=S)Nc1ccc([N+](=O)[O-])cc1S(=O)(=O)O)c1ccccn1`, the growth inhibition is -2.35%.

As to `CCN(CC)C(=O)C1CCCCN1` (stereo not given), the growth inhibition was -43.2%.

Turning to `O=c1[nH]c2c([N+](=O)[O-])cc(Cl)cc2nc1/C=C(\O)c1cccnc1`, the growth inhibition was 36.2%.

As for `CC(=O)C(Cc1cccc([N+](=O)[O-])c1)Cc1cccc([N+](=O)[O-])c1`, the growth inhibition is -38%.

Take `O=C1CSC(c2c(F)cccc2Cl)N1c1nncs1` (stereo not given): the growth inhibition was 13%.

With `COCCOCOC(C)(C)[C@H](CCO)O[Si](c1ccccc1)(c1ccccc1)C(C)(C)C`, the growth inhibition was 91.6% (active).

Regarding `C1=Cc2ccccc2Nc2ccccc21`, the growth inhibition is 1.65%.

On to `COC(=O)c1ccc(SCCC2(COS(C)(=O)=O)OCCO2)cc1`, for which the growth inhibition is 18.7%.

Consider `COc1ccc(C(=O)/C=C/c2ccc(OC)c(OC)c2OC)c(O)c1`, for which the growth inhibition is -18.5%.

For the compound `CCC(C)(C)c1ccc(O)c(CNCCO)c1`, the growth inhibition is -18.9%.

As to `OC1CNC(=S)NC1`, the growth inhibition was -22.2%.

In the case of `c1ccc2c3[n+](ccc2c1)CCC[n+]1ccc2ccccc2c1-3`, the growth inhibition is 60%.

On to `C=C(C)COB(OCC(=C)C)OCC(=C)C`, for which the growth inhibition was 1.95%.

`O=C(O)C(Cc1ccc(O)cc1)N=Cc1nc(-c2ccccc2)oc1O` (stereo not given): the growth inhibition is 3%.

For `COc1cc2c(NCCCCCCO[N+](=O)[O-])ncnc2c(OC)c1OC`, the growth inhibition was 43.8%.

Take `Nc1nc2ncc(CCCNc3ccc(C(=O)NC(CCC(=O)O)C(=O)O)cc3)nc2c(=O)[nH]1` (stereo not given): the growth inhibition is 10.2%.
